Screens as filed in PubChem BioAssay.
This is one part of a sample in which hits are shown more often than they occur.
ST2 inh: inhibitors of human ST2 (IL1RL1) binding to IL-33, primary screen, biochemical, AlphaLISA; Interleukin-1 receptor-like 1 (Homo sapiens), Q01638; AlphaLISA ST2-Fc/biotin-IL-33 interaction, 1 h; inhibition, % for hits at 17 µM; 78,000 tested, 2.3% active; in the data active means inhibition above about 30%
Hits are given with their value; - = inactive.

SMILES	ST2 inh
CC(=O)Nc1nc(C)c(-c2csc(Nc3ccc(Br)cc3)n2)s1	-
O=C1C2CCCN2C(c2cccc(F)c2)N1c1nccs1 (stereo not drawn)	-
CC(=NCCCN1CCOCC1)c1c(-c2ccccc2)[nH]n(-c2nc3ccccc3s2)c1=O	-
CCc1ccc(-c2nccn2CCc2nc(C)c3c(n2)CCC3)o1	-
CC(C)NS(=O)(=O)c1cc(NC2CCCCC2)cc(C(=O)NC2Cc3ccccc3C2)c1	30.0%
Cc1csc(NC(=O)C2CCN(S(=O)(=O)c3cccc4cccnc34)CC2)n1	-
Cc1c(NC(=O)c2ccccc2)cccc1[N+](=O)[O-]	-
CC1=N/C(=C\c2ccc(OC(F)F)cc2)C(=O)O1	-
O=C(Nc1c(C(=O)Nc2ccc(F)cc2)oc2ccccc12)c1ccc2c(c1)OCO2	-
COc1ccc(-n2nc3cc(C)c(NC(=O)c4ccc(C)c([N+](=O)[O-])c4)cc3n2)cc1	-
Oc1ccc(N=Cc2nc(-c3ccccc3)oc2O)cc1	-
CCCOc1ccc(C(=O)Nc2ccc(N3CCCC3)cc2)cc1	-
CC(C)C(NS(=O)(=O)c1cccs1)C(=O)NC1CCCCCC1 (stereo not drawn)	-
CCOc1cc(C2C(C#N)=C(N)OC3=C2C(=O)CC(C)(C)C3)ccc1O (stereo not drawn)	-
Cc1ccc(Oc2ccc(C(F)(F)F)cc2NC(=O)c2cccnc2)cc1	-
NC1=NC(=O)/C(=C\c2ccc(-c3ccc(Cl)c([N+](=O)[O-])c3)o2)S1	40.0%
CC(C)Cn1cc(C(=O)N2CC(C)CC(C)C2)c2c3ccccc3n(C)c2c1=O (stereo not drawn)	-
O=C(COc1ccccc1Br)Nc1ncn[nH]1	-
CCOc1ccc(NC(=O)c2c(-c3ccccc3)noc2C)c([N+](=O)[O-])c1	38%
O=C1NC(=Nc2ccccc2Cl)S/C1=C/c1cc2c(cc1Cl)OCO2	31.0%
Cc1nc2ccccc2c2c1C(=O)N(c1ccccc1)C2=O	-
COc1ccc(-c2noc([C@@H]3C[C@H](NS(=O)(=O)c4ccc(C)cc4)CN3C)n2)cc1	-
O=C(CSc1nnc2sc3ccccc3n12)c1ccc2c(c1)OCO2	-
Cc1ccc([N+](=O)[O-])cc1N1C(=O)CC(Nc2ccc(N3CCOCC3)cc2)C1=O (stereo not drawn)	52.0%
Fc1ccccc1CN1CCCC(NCc2cccn2-c2nccs2)C1 (stereo not drawn)	-
SMILES	ST2 inh
CCOC(=O)c1ccc(N2C(=O)C3CCC(C)CC3C2=O)cc1 (stereo not drawn)	-
COc1ccc(-c2nc3s/c(=C\c4cc(C)c(O)c(C)c4)c(=O)n3n2)cc1	36%
COc1ccc(C=NS(=O)(=O)c2ccccc2)c(OC)c1	-
O=C1c2cccc([N+](=O)[O-])c2C(=O)N1C1CCCCCCC1	36%
O=C(CN1CCCCC1)Nc1ncc(Cc2ccc(F)cc2)s1	-
CCOC(=O)C1=C(Nc2ccc(Cl)c(Cl)c2)OCC1=O	-
COc1ccc(NC2CC(=O)N(c3cccc(Cl)c3)C2=O)cc1 (stereo not drawn)	-
O=C(NC[C@H]1O[C@@H](CO)[C@@H](O)[C@H]1N1CCN(c2ccccc2)CC1)N1CCOCC1	-
O=C(NCCCN1CCCC1)c1cccn1-c1nnc(N2CCCCC2)s1	-
O=S(=O)(NCc1nc2cccnc2n1Cc1ccccc1Cl)c1cccs1	-
O=C(Nc1ccc(N2CCCC2)cc1)C(Cl)(Cl)Cl	38.0%
Cc1cc(C(=O)N2CCc3c(nc(N)[nH]c3=O)C2)sc1-c1ccccc1	-
COc1ccccc1C1(CC(=O)N(C)Cc2cccc3ncccc23)CC(=O)N(C2CCCC2)C1=O (stereo not drawn)	-
CCCCCOc1ccc(/C=c2\sc3nc(-c4cccnc4)nn3c2=O)cc1	-
O=C(NC[C@H]1O[C@@H](CO)[C@@H](O)[C@H]1N1CCN(c2ccc(F)cc2)CC1)c1ccc(F)c(Cl)c1	34%
CCOC(=O)c1nn(Cc2ccc(OC)cc2)c2c1CN(C(=O)C1CCCO1)CC2 (stereo not drawn)	-
COc1ccc(CCC2CCCN(C(=O)c3ccccn3)C2)cc1 (stereo not drawn)	-
CCOc1cc(/C=C2/C(=O)N(c3ccccc3)N=C2C)ccc1O	-
C[C@]12CC[C@@H]3c4ccc(O)cc4CC[C@H]3[C@@H]1CCC2=O	-
CCN(CC)Cc1c(O)ccc2cc(-c3nc4ccccc4[nH]3)c(=O)oc12	-
COc1ccccc1Oc1nc2c(c(=O)n(C)c(=O)n2C)n1Cc1ccccc1F	31%
Cc1cccn(CC(=O)c2ccc(-c3ccccc3)cc2)c1=N	-
Cc1onc(-c2ccccc2Cl)c1C(=O)Nc1sc2c(c1C#N)CCC(C)C2 (stereo not drawn)	-
Cc1c(Cl)cccc1NC(=O)c1cc2ccccc2o1	-
CCOc1ccc(S(=O)(=O)N(CC(=O)Nc2cccc(OC)c2)c2ccccc2)cc1	-
SMILES	ST2 inh
CC(=O)NC1=NC(=O)/C(=C/c2ccc(-c3cccc(Cl)c3)o2)S1	-
O=C1CCCN1CC1CCCN(Cc2ccc(-c3ccccn3)cc2)C1 (stereo not drawn)	-
Brc1cccc(CN2CCSCC2)c1	-
COc1ccccc1/C=C/C1=NC(=C\c2ccccc2Cl)/C(=O)O1	-
CCOC(=O)c1nn(CCc2ccc(OC)cc2)c2c1CN(C(=O)c1cc(C)nc(C)n1)CC2	30%
CCn1c2ccccc2c2cc(/C=C/[N+](=O)[O-])ccc21	38%
